Reference: PubChem BioAssay (EPA / NIEHS)
Calls of active or inactive are those of the source. Rule for the calls: active = hit-call score of the fitted dose curve at least 0.9, where 1 is the maximum; inactive = score below 0.9.

Experiments:
[1] = read-out: Monokine induced gamma interferon (MIG), CXCL9 (gene 4283); assay: BSK_hDFCGF_MIG: BioMAP Diversity Plus: hDFCGF Assay for Monokine induced gamma interferon (MIG) Biomarker Activity (AID 2283063); conditions: primary human foreskin fibroblasts; actives raise or lower the signal
Outline: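 Endpoint derived by bidirectional fitting relative to DMSO; MIG quantified via ELISA in primary human foreskin fibroblasts harvested 24 h after dosing.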

[2] = read-out: Matrix Metallopeptidase 1 (MMP1), MMP1 (gene 4312); assay: BSK_hDFCGF_MMP1: BioMAP Diversity Plus: hDFCGF Assay for Matrix Metallopeptidase 1 (MMP1) Biomarker Activity (AID 2283064); conditions: primary human foreskin fibroblasts; actives raise or lower the signal
Outline: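 Human foreskin fibroblasts exposed to chemical for 24 h; MMP1 detected by ELISA, with DMSO as baseline for bidirectional fitting.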

[3] = read-out: Vascular cell adhesion molecule 1 (VCAM1), VCAM1 (gene 7412); assay: BSK_hDFCGF_VCAM1: BioMAP Diversity Plus: hDFCGF Assay for Vascular cell adhesion molecule 1 (VCAM1) Biomarker Activity (AID 2283065); conditions: primary human foreskin fibroblasts; actives raise or lower the signal;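 for AC50: VCAM-1 protein level quantified by ELISA after 24 h chemical exposure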
Outline: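 Measured after 24 h chemical treatment of primary human skin fibroblasts, VCAM-1 was detected by ELISA and concentration-response analysed in both directions versus DMSO vehicle.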

[4] = read-out: Plasminogen activator inhibitor-1 (PAI1), SERPINE1 (gene 5054); assay: BSK_hDFCGF_PAI1: BioMAP Diversity Plus: hDFCGF Assay for Plasminogen activator inhibitor-1 (PAI1) Biomarker Activity (AID 2283066); conditions: primary human foreskin fibroblasts; actives raise or lower the signal
Outline: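 PAI-1 levels in human dermal foreskin fibroblasts were quantified by ELISA 24 h after dosing, with gain or loss analysed against DMSO. Overt cytotoxicity was checked by sulforhodamine B total-protein staining in parallel cultures.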

[5] = read-out: Intercellular Adhesion Molecule 1 (ICAM1), ICAM1 (gene 3383); assay: BSK_KF3CT_ICAM1: BioMAP Diversity Plus: KF3CT Assay for Intercellular Adhesion Molecule 1 (ICAM1) Biomarker Activity (AID 2283067); conditions: primary human keratinocytes with fibroblasts; actives raise or lower the signal
Outline: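 Bidirectional curve fitting against a DMSO baseline was applied to ICAM-1 ELISA signal from primary human skin co-cultures harvested 24 h after treatment, with SRB staining of parallel wells for overt cytotoxicity.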

[6] = read-out: Interferon-gamma inducible Protein 10 (IP10), CXCL10 (gene 3627); assay: BSK_KF3CT_IP10: BioMAP Diversity Plus: KF3CT Assay for Interferon-gamma inducible Protein 10 (IP10) Biomarker Activity (AID 2283068); conditions: primary human keratinocytes with fibroblasts; actives raise or lower the signal
Outline: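 In a primary skin co-culture of keratinocytes and fibroblasts, IP-10 is quantified by ELISA at 24 h after dosing. SRB staining of parallel wells monitors overt toxicity. Curves are fitted both directions against DMSO.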

[7] = BSK_KF3CT_SRB: Viability Assessment in the BioMAP Diversity Plus: KF3CT Assay (AID 2283069); conditions: primary human keratinocytes with fibroblasts;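 note: read 24 h after compound addition; fitted for both signal gain and loss against DMSO baseline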
Outline: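 Overt cytotoxicity is assessed as total protein by sulforhodamine B staining in parallel human skin co-cultures at 24 h after dosing. DMSO serves as negative control and baseline.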

[8] = read-out: Interleukin-1 alpha (IL1a), IL1A (gene 3552); assay: BSK_KF3CT_IL1a: BioMAP Diversity Plus: KF3CT Assay for Interleukin-1 alpha (IL1a) Biomarker Activity (AID 2283070); conditions: primary human keratinocytes with fibroblasts; actives raise or lower the signal
Outline: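 Readout is IL-1a level by ELISA, compared bidirectionally with DMSO as baseline. Cells: human keratinocytes co-cultured with foreskin fibroblasts, harvested 24 h post-dose.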

[9] = read-out: TIMP metallopeptidase inhibitor 2 (TIMP2), TIMP2 (gene 7077); assay: BSK_KF3CT_TIMP2: BioMAP Diversity Plus: KF3CT Assay for TIMP metallopeptidase inhibitor 2 (TIMP2) Biomarker Activity (AID 2283071); conditions: primary human keratinocytes with fibroblasts; actives raise or lower the signal
Outline: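 TIMP-2 measured by ELISA at 24 h in human keratinocyte/fibroblast primary co-cultures exposed to chemicals. Both increases and decreases were fitted against DMSO. Parallel cultures were stained with SRB for total protein as an overt-cytotoxicity check.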

[10] = read-out: Transforming growth factor beta 1 (TGFb1), TGFB1 (gene 7040); assay: BSK_KF3CT_TGFb1: BioMAP Diversity Plus: KF3CT Assay for Transforming growth factor beta 1 (TGFb1) Biomarker Activity (AID 2283072); conditions: primary human keratinocytes with fibroblasts; actives raise or lower the signal
Outline: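 ELISA quantifies TGF-b1 at 24 h post-dose in a primary human skin co-culture of keratinocytes and fibroblasts, with gain or loss judged against DMSO. Parallel SRB total-protein staining flags overt cytotoxicity.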

In the case of `CCCCCCCCOc1ccc(C(=O)c2ccccc2)c(O)c1`, the outcome [1] is reported as “inactive”, the outcome [2] is reported as “inactive” and the outcome [3] is reported as “inactive”. For the same compound, the outcome [4] was “inactive”, the outcome [5] was “inactive” and the outcome [6] was “inactive”. For the same compound, the outcome [7] was “inactive”, the outcome [8] was “inactive” and the outcome [9] was “inactive”. For the same compound, the outcome [10] was “inactive”.
For `CN(C)C(=O)C1(N2CCCCC2)CCN(CC[C@@]2(c3ccc(Cl)c(Cl)c3)CN(C(=O)c3ccccc3)CCO2)CC1`, the AC50 [1] was 33.3 µM (active), the AC50 [2] was 29.2 µM (active) and the AC50 [3] was 14.9 µM (active). The AC50 [4] was 12.3 µM (active), the AC50 [5] was 35.2 µM (active) and the AC50 [6] was 31.3 µM (active). The AC50 [7] was 28.4 µM (active), the AC50 [8] was 34.3 µM (active) and the AC50 [9] was 32.7 µM (active). The AC50 [10] was 29.8 µM (active).
For `CC[C@@H]1C[C@H](N(Cc2cc(C(F)(F)F)cc(C(F)(F)F)c2)C(C)=O)c2cc(C(F)(F)F)ccc2N1C(=O)OC(C)C`, the outcome [1] was “inactive”, the outcome [2] was “inactive” and the outcome [3] was “inactive”. For the same compound, the outcome [4] was “inactive”, the outcome [5] was “inactive” and the outcome [6] was “inactive”. For the same compound, the outcome [7] was “inactive”, the outcome [8] was “inactive” and the outcome [9] was “inactive”. For the same compound, the outcome [10] was “inactive”.
In the case of `O=CCCCC=O`, the AC50 [1] is reported as 32.4 µM (active), the AC50 [2] is reported as 31.6 µM (active) and the AC50 [3] is reported as 20.7 µM (active). For the same compound, the AC50 [4] was 34 µM (active), the AC50 [5] was 33.6 µM (active) and the AC50 [6] was 33 µM (active). For the same compound, the AC50 [7] was 34.1 µM (active), the AC50 [8] was 31.2 µM (active) and the AC50 [9] was 26.2 µM (active). The AC50 [10] was 29.6 µM (active).
In the case of `O=C(OCCCCCCOC(=O)c1ccccc1)c1ccccc1`, the outcome [1] is reported as “inactive”, the outcome [2] is reported as “inactive” and the outcome [3] is reported as “inactive”. The outcome [4] was “inactive”, the outcome [5] was “inactive” and the outcome [6] was “inactive”. For the same compound, the outcome [7] was “inactive”, the outcome [8] was “inactive” and the outcome [9] was “inactive”. The outcome [10] was “inactive”.
With `O=C(O)c1ccccc1-n1cc(C(=O)O)c(=O)c2cc(Nc3c(F)cc(F)cc3Cl)c(Cl)cc21` the outcome [1] was “inactive”, the outcome [2] was “inactive” and the outcome [3] was “inactive”. The outcome [4] was “inactive”, the outcome [5] was “inactive” and the outcome [6] was “inactive”. The outcome [7] was “inactive”, the outcome [8] was “inactive” and the outcome [9] was “inactive”. The outcome [10] was “inactive”.
With `CN1C(=O)CC[C@H]1c1cccnc1` the outcome [1] was “inactive”, the outcome [2] was “inactive” and the outcome [3] was “inactive”. The outcome [4] was “inactive”, the outcome [5] was “inactive” and the outcome [6] was “inactive”. The outcome [7] was “inactive”, the outcome [8] was “inactive” and the outcome [9] was “inactive”. The outcome [10] was “inactive”.
In the case of `Cc1cccc2ccccc12`, the outcome [1] is reported as “inactive”, the outcome [2] is reported as “inactive” and the outcome [3] is reported as “inactive”. For the same compound, the outcome [4] was “inactive”, the outcome [5] was “inactive” and the outcome [6] was “inactive”. For the same compound, the outcome [7] was “inactive”, the outcome [8] was “inactive” and the outcome [9] was “inactive”. For the same compound, the outcome [10] was “inactive”.
With `CCCCCCCC[Si](OCC)(OCC)OCC` the outcome [1] was “inactive”, the outcome [2] was “inactive” and the outcome [3] was “inactive”. For the same compound, the outcome [4] was “inactive”, the outcome [5] was “inactive” and the AC50 [6] was 37.5 µM (active). For the same compound, the outcome [7] was “inactive”, the outcome [8] was “inactive” and the outcome [9] was “inactive”. The outcome [10] was “inactive”.
For `CC(C)(C)c1csc(-c2cc3cc(OCc4ccccc4CC(=O)O)ccc3o2)n1`, the AC50 [1] was 15.2 µM (active), the AC50 [2] was 14.5 µM (active) and the AC50 [3] was 10.1 µM (active). The AC50 [4] was 11.3 µM (active), the AC50 [5] was 24.3 µM (active) and the AC50 [6] was 9.6 µM (active). For the same compound, the AC50 [7] was 12.6 µM (active), the AC50 [8] was 33 µM (active) and the AC50 [9] was 20.3 µM (active). The AC50 [10] was 10.8 µM (active).
With `CCCCCCCCOC(=O)c1cc(O)c(O)c(O)c1` the AC50 [1] was 19.7 µM (active), the AC50 [2] was 37.6 µM (active) and the AC50 [3] was 7.8 µM (active). For the same compound, the AC50 [4] was 15.2 µM (active), the AC50 [5] was 29.2 µM (active) and the AC50 [6] was 12.3 µM (active). For the same compound, the AC50 [7] was 15.3 µM (active), the AC50 [8] was 25.5 µM (active) and the AC50 [9] was 13.2 µM (active). For the same compound, the AC50 [10] was 8.45 µM (active).
For `Oc1ccc2ccccc2c1`, the outcome [1] was “inactive”, the outcome [2] was “inactive” and the outcome [3] was “inactive”. For the same compound, the outcome [4] was “inactive”, the outcome [5] was “inactive” and the outcome [6] was “inactive”. The outcome [7] was “inactive”, the outcome [8] was “inactive” and the outcome [9] was “inactive”. The outcome [10] was “inactive”.
In the case of `O=C(O)Cc1cc(I)c(Oc2ccc(O)c(I)c2)c(I)c1`, the outcome [1] is reported as “inactive”, the AC50 [2] is reported as 19.4 µM (active) and the outcome [3] is reported as “inactive”. For the same compound, the AC50 [4] was 10.4 µM (active), the outcome [5] was “inactive” and the AC50 [6] was 26.8 µM (active). For the same compound, the AC50 [7] was 25.5 µM (active), the outcome [8] was “inactive” and the outcome [9] was “inactive”. The AC50 [10] was 29.9 µM (active).
With `Cc1cn([C@H]2C[C@H](N=[N+]=[N-])[C@@H](CO)O2)c(=O)[nH]c1=O` the outcome [1] was “inactive”, the outcome [2] was “inactive” and the outcome [3] was “inactive”. The outcome [4] was “inactive”, the outcome [5] was “inactive” and the outcome [6] was “inactive”. The outcome [7] was “inactive”, the outcome [8] was “inactive” and the outcome [9] was “inactive”. For the same compound, the outcome [10] was “inactive”.
With `NCc1cccc(C2CCN(C(=O)c3ccc(C#Cc4ccccc4F)o3)CC2)c1` the AC50 [1] was 11.7 µM (active), the AC50 [2] was 11 µM (active) and the AC50 [3] was 7.78 µM (active). For the same compound, the AC50 [4] was 7.77 µM (active), the AC50 [5] was 29.6 µM (active) and the AC50 [6] was 12.4 µM (active). The AC50 [7] was 5.34 µM (active), the AC50 [8] was 12.3 µM (active) and the AC50 [9] was 8.8 µM (active). For the same compound, the AC50 [10] was 10.4 µM (active).
In the case of `COc1ccc2cc(S(=O)(=O)N[C@H](CC(=O)N[C@H](Cc3ccc(CN4[C@H](C)CCC[C@@H]4C)cc3)C(=O)N(C)C(C)C)c3ccc4c(c3)OCO4)ccc2c1`, the AC50 [1] is reported as 33.3 µM (active), the AC50 [2] is reported as 31.5 µM (active) and the AC50 [3] is reported as 32.1 µM (active). For the same compound, the AC50 [4] was 26 µM (active), the outcome [5] was “inactive” and the AC50 [6] was 29.3 µM (active). For the same compound, the AC50 [7] was 31.7 µM (active), the outcome [8] was “inactive” and the AC50 [9] was 27.6 µM (active). The outcome [10] was “inactive”.
In the case of `CCCCOC(=O)CC(CC(=O)OCCCC)(OC(C)=O)C(=O)OCCCC`, the outcome [1] is reported as “inactive”, the outcome [2] is reported as “inactive” and the outcome [3] is reported as “inactive”. For the same compound, the outcome [4] was “inactive”, the outcome [5] was “inactive” and the outcome [6] was “inactive”. For the same compound, the outcome [7] was “inactive”, the outcome [8] was “inactive” and the outcome [9] was “inactive”. The outcome [10] was “inactive”.
For `O=C(O)Cn1c(=O)n(Cc2ccc(Br)cc2F)c(=O)c2ccc(Cl)cc21`, the outcome [1] was “inactive”, the outcome [2] was “inactive” and the outcome [3] was “inactive”. For the same compound, the outcome [4] was “inactive”, the outcome [5] was “inactive” and the outcome [6] was “inactive”. For the same compound, the outcome [7] was “inactive”, the outcome [8] was “inactive” and the outcome [9] was “inactive”. The outcome [10] was “inactive”.
For `Cc1occc1C(=O)Nc1ccc(C(=O)N2CCC(F)(F)/C(=C\C(=O)N3CCC(N4CCCCC4)CC3)c3ccccc32)cc1`, the outcome [1] was “inactive”, the outcome [2] was “inactive” and the outcome [3] was “inactive”. The outcome [4] was “inactive”, the outcome [5] was “inactive” and the outcome [6] was “inactive”. For the same compound, the outcome [7] was “inactive”, the outcome [8] was “inactive” and the outcome [9] was “inactive”. For the same compound, the outcome [10] was “inactive”.
